Assay outcomes (PubChem)
Shown are actives, neighbours in structure and some others; about 9.4% of the full set was active somewhere.
SMN2 splice up – increases expression of the SMN2 splice variant; HEK293 SMN2-luciferase splicing reporter, luminescence, 30-36 h; Potency, µM (doses to about 46.1 µM), inactives show at the top dose activity change, positive = activation, most hits filed as activators; 2.8% of 210,000 active; AID 1458; further: % of control where 0% means no effect; nearly all actives have a fitted effect of over 55% in size
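HEK293 cells carry an SMN2 […]–luciferase reporter in which exon 7 inclusion puts luciferase in frame. Cells were plated 10-12 h before compound addition, then incubated 30-36 h at 37C. ONE-Glo luminescence was read; sodium butyrate at 4.5 mM final served as control.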
FLuc modulator – inhibits or activates purified firefly luciferase, miR-21 counter-screen; Potency, µM (series often up to 57.5 µM), for inactives: at the top dose activity change, negative = inhibition, actives largely listed as inhibitors; 6.9% of 360,000 active; purified FLuc, Km substrates, luminescence inhibition;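 further: plate controls were vehicle for no effect and reference inhibitor for full effect; nearly all actives have a fitted effect of over 55% in size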
Target sequence (P08659 whole entry, looked up): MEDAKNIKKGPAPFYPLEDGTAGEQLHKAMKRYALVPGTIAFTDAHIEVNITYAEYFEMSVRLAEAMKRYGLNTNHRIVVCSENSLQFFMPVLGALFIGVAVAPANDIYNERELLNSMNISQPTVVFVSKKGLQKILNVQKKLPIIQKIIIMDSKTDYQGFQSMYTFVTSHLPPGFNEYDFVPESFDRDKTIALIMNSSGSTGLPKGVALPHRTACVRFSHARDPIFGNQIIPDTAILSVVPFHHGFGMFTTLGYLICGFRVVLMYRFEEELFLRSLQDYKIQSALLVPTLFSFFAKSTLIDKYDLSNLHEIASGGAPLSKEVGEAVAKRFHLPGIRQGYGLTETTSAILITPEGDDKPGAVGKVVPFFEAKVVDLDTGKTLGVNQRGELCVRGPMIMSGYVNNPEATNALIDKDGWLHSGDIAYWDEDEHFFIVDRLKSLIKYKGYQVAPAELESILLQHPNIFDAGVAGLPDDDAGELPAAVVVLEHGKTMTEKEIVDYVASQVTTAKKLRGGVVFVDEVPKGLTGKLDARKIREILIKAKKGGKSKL
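Purified P. pyralis luciferase, 10 nM final, with Km-level 10 uM D-luciferin and 10 uM ATP in 50 mM Tris acetate pH 7.5, 10 mM Mg acetate, 0.01% Tween-20, 0.05% BSA; 6-point qHTS titration about 60 µM downward; luminescence read.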
ELG1 repair inh – ELG1-dependent DNA repair inhibition. HEK293T ELG1-luciferase reporter, luminescence, 16 h; DNA damage induced by 5-fluorouridine. 2.3% of 330,000 active. Potency, µM (top dose mostly 46.1 µM), for inactives: at the highest dose activity change, negative = inhibition, actives largely listed as inhibitors. AID 504467; further: on the % scale 0 is the no-effect control and ±100 the full control effect; nearly all actives have a fitted effect of over 55% in size
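HEK293T cells expressing luciferase-tagged ELG1 (2,000/well) received 5-Fluorouridine plus compound or DMSO for 16 hr at 37 °C. Luciferase was read by ONE-Glo luminescence after 30 min at room temperature.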
ELG1 genotoxic – induces genotoxicity in HEK293T cells with luciferase-tagged ELG1; HEK293T ELG1-luciferase reporter, luminescence, 16 h; Potency, µM (highest dose often 46 µM), for the others: top-dose activity change, positive = activation, most hits filed as activators; 1.3% of 330,000 active; further: % of control where 0% means no effect; nearly all actives have a fitted effect of over 60% in size
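Reporter readout depends on ELG1 protein level, which increases with genetic stress. After 16 hr compound exposure at 37 °C, luciferase activity was quantified using ONE-Glo.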
NPC1 promoter act – activates the NPC1 promoter | 2.4% of 320,000 active | Huh7 NPC1 promoter luciferase reporter, 24 h | AID 485313 | Potency, µM (titrated, usually from 9.22 µM), for the others: top-dose activation, hits mostly activators; further: % of control where 0% means no effect; nearly all actives have a fitted effect of over 60% in size
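Luminescence from an NPC1 promoter-driven luciferase reporter in stably transfected Huh7 cells was measured after 24 h compound treatment at 37 °C, followed by 10 min ambient incubation with luciferase detection reagent.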
Rab9 promoter act – Rab9 promoter activation; 2.8% of 320,000 active; Huh7 Rab9 promoter-luciferase reporter, luminescence, 24 h; Potency, µM (titrated, usually from 9.22 µM), without a hit: top-dose activation, negative = inhibition, most hits filed as activators; AID 485297; further: % of control where 0% means no effect; nearly all actives have a fitted effect of over 60% in size
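Cells were plated at 1500 per well in reduced-serum medium with 10% FBS and left 2 h. Compound in DMSO was then added for 24 h at 37 °C. Reporter signal was read by luminescence after 10 min with luciferase detection reagent.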
Starred values were filed as active, the others as inactive; ? = inconclusive; / = no result given; [ ] = remark or other dose. The call rests on the fitted dose curve; in most records, active means well fitted curve in the direction sought with a large enough effect; inconclusive means small, poorly fitted or top-dose-only effect, or another doubt; inactive means no such curve, though single readings can be large; an effect the other way counts as inactive or inconclusive. Potency means the concentration at half of the fitted maximal effect.

SMILES	SMN2 splice up	FLuc modulator	ELG1 repair inh	ELG1 genotoxic	NPC1 promoter act	Rab9 promoter act
Cc1c(C(=O)O)cnc2cc(-c3ccc(Cl)cc3)nn12	11.2µM*	9.53µM*	?	?	?	?
Cc1ccc(S(=O)(=O)Nc2cccc(-c3ccc(N4CCCCCC4)nn3)c2)c(C)c1	/	10.7µM*	?	?	?	?
COc1ccc(C2NC(=O)N(C)C3=C2C(=O)N(c2cccc(C(=O)O)c2)C3)cc1 (centres undefined)	11.3%	-18.4%	/	/	/	/
Cc1cccc(-c2cc3nc4c(c(N5CCOCC5)n3n2)CCCC4)c1	-19.3%	2.39µM*	?	?	?	?
CC1CCc2sc(C(=O)N/N=C/c3ccc(O)cc3)cc2C1 (centres undefined)	/	2.13µM*	?	15.3%	0.4%	-1.0%
Cc1ccccc1-n1nnnc1SCC(=O)c1c(N)n(C2CC2)c(=O)[nH]c1=O	/	4.0%	20.6µM*	-2.8%	-1.6%	2.1%
CCc1ccc(NC(=O)CN2C(=O)C(c3ccc(F)cc3)=NC2(C)C)cc1	5.7%	-13.0%	/	/	/	/
COc1ccc2c(c1)c(=O)oc1c(C)c(OCc3ccc(C(=O)O)cc3)ccc12	/	23.9µM*	10.4%	2.7%	-4.7%	6.8%
O=C(Nc1cccc(F)c1)c1ccc2oc(=O)n(Cc3ccccc3)c2c1	/	-11.3%	/	/	/	/
O=C1C(Cl)=C(NCC2CCCO2)C(=O)N1CCc1ccccc1 (centres undefined)	12.6µM*	15.1µM*	?	?	?	?
CCn1c(SCC(=O)Nc2ccc(N3CCOCC3)c(Cl)c2)nnc1-c1ccc(N)cc1	-16.3%	13.5µM*	-10.3%	2.5%	1.6%	1.7%
CC1=NN(c2ccccc2)C(=O)C1N=Nc1cccc(O)c1 (centres undefined)	/	8.49µM*	?	?	?	1.2%
Cc1ccsc1CCN1C(=O)N(c2ccccc2)C(=O)C1CC(=O)Nc1ccc(F)cc1 (centres undefined)	17.5%	3.3%	/	/	/	/
O=C(CCl)Nc1c(C(=O)Nc2ccc3c(c2)OCCO3)oc2ccccc12	/	?	?	?	3.98µM*	3.98µM*
CCOc1ccc(CC(=O)Nc2nnc3n2CCS3)cc1	/	-0.2%	/	/	/	/
CCC(=O)Nc1ccccc1C(=O)OCC(=O)c1ccc2ccccc2c1	-10.7%	15.1µM*	-20.0%	-4.7%	10.1%	15.1%
COc1ccc2[nH]c3c(NCc4ccco4)ncnc3c2c1	2.1%	9.53µM*	?	9.0%	?	3.98µM*
CC(C)NC(=O)c1ccc2c3n(nc2c1)-c1ccc(Cl)cc1CO3	/	1.9µM*	?	?	1.26µM*	1.41µM*
Cc1ccc(C)c(N2CCN(S(=O)(=O)c3cn(C)c(C)n3)CC2)c1	/	-5.0%	/	/	/	/
COc1cc(/C=C(\C#N)c2nc3ccccc3[nH]2)ccc1OC(=O)c1ccco1	35.5µM*	0.953µM*	?	?	25.5%	?
CN(C)c1ccc(/C=N/NC(=O)COc2ccccc2)cc1	15.2%	19µM*	?	7.0%	9.3%	19.7%
Cc1cc(Nc2ccc(Br)cc2)nc(C)n1	/	21.3µM*	/	/	/	/
Fc1ccc2nc(Nc3nc4c(F)cc(F)cc4s3)sc2c1	/	8.49µM*	?	1.1%	?	21.7%
CCOC(=O)Nc1ccc2c(COC(=O)C(NS(=O)(=O)c3ccc(Cl)cc3)C(C)O)cc(=O)oc2c1 (centres undefined)	/	/	20.6µM*	-2.0%	/	/
O=C(COC(=O)c1cccc([N+](=O)[O-])c1)NCc1cccs1	-1.5%	3.7%	5.5%	2.7%	0.3%	4.1%
SMILES	SMN2 splice up	FLuc modulator	ELG1 repair inh	ELG1 genotoxic	NPC1 promoter act	Rab9 promoter act
O=C(Nc1nccs1)C1=COCCO1	/	/	?	6.7%	/	/
CCN1CCOC(=O)C1CC(=O)Nc1cc(Cl)ccc1OC (centres undefined)	4.1%	-5.5%	/	/	/	/
S=c1[nH]nc(Nc2ccc(Cl)cc2)s1	/	?	?	3.6%	13.9%	7.1%
COc1ccc(-c2csc(N3CCN(c4cc(C)nc5ccccc45)CC3)n2)cc1OC	-80.7%	2.6%	8.2µM*	-28.5%	-15.7%	-21.1%
CC(C)N1C(=O)C(Cc2nc3ccccc3c(=O)n2-c2ccccc2)c2ccccc21 (centres undefined)	-3.2%	4.1%	-2.0%	3.2%	0.6%	5.9%
O=C(NCc1ccccc1)c1ccc2c(c1)nc1n2CCOC1	/	-10.2%	/	/	/	/
COc1ccc(/C=N/N=C(\N)c2nonc2N)cc1OC	109.2%	?	?	-0.3%	?	?
CCOc1ccc2[nH]c3c(NCCN(C)C)ncnc3c2c1	/	-0.5%	14.0%	0.5%	1.9%	6.7%
Cn1ccc2c(OCC(=O)NCc3ccccc3Cl)cccc2c1=O	/	2.6%	/	/	/	/
CCc1nc(SC)ncc1C(=O)NCc1cccc(Br)c1	/	1.0%	/	/	/	/
COC(=O)c1nnc(C(=O)N(C)Cc2ccccc2)c2[nH]c3ccccc3c12	0.7%	/	/	/	/	/
N=c1oc2cc(O)ccc2cc1C(=O)Nc1ccccn1	-6.5%	?	7.5%	4.4%	0.6%	2.3%
COC(=O)CSc1nnc(SCc2ccccc2)s1	-4.0%	19µM*	-5.3%	1.7%	1.5%	8.1%
CCCc1cc(=O)[nH]c(SCC(=O)c2[nH]c(C)c(C(=O)OCC)c2C)n1	-24.1%	2.2%	6.1%	0.0%	1.4%	0.3%
Cc1ccc(S(=O)(=O)C(CNC(=O)c2ccccc2F)c2cccs2)cc1 (centres undefined)	/	-12.0%	/	/	/	/
Oc1[nH]c2ccccc2c1N=Nc1ccccc1	/	6.01µM*	?	?	4.4%	?
O=C(O)/C=C\C(=O)Nc1ccc(N2CCN(c3ccc(Cl)cc3)CC2)cc1	/	15.1µM*	-2.5%	-1.0%	-7.3%	-14.5%
O=C(CSc1nc2nn(-c3ccccc3)c(=O)c-2c2n1CCCCC2)Nc1ccc(F)c(F)c1	/	/	?	-4.6%	/	/
Cc1ccc(/C=C/C(=O)Nc2ccc(S(N)(=O)=O)cc2)o1	-5.1%	?	3.9%	-0.8%	-0.9%	-2.4%
CCOc1ccc(C(=O)Nc2ccc(-c3nc4cc(CC)ccc4o3)cc2)cc1	0.5%	0.3%	/	/	/	/
Cc1nn(C(=O)c2ccc(Cl)cc2)c(C)c1S(=O)(=O)N1CCOCC1	/	-17.7%	/	/	/	/
Brc1ccc(C2=NC(Cc3ccccc3)CO2)cc1 (centres undefined)	7.08µM*	6.75µM*	?	?	?	?
Cc1ccc(C(=O)Oc2ccc(/C=C3\C(=N)N4N=C(N5CCOCC5)SC4=NC3=O)cc2)cc1	/	?	?	23.1µM*	?	?
COc1ccc(Nc2cc(Nc3cccc(OC)c3)ncn2)cc1	/	2.69µM*	?	?	?	?
Cc1ccc(OCC(=O)Nc2ccc3nn(-c4ccc(C)cc4)nc3c2)cc1	?	-13.2%	/	/	/	/
